Data taken from the supplement of paper PMC12636033.
± gives the standard deviation of the averaged measurements. In all, about 33,000 sequences were measured (“E-score (rank enrichment, -0.5 to 0.5)”: median about -0.0028, highest 2% from about 0.23 on). This is one part of a sample in which the highest values are shown more often than they occur.

Test system: 2Sb-muMax20 (muMax20 with two 1,3-bis(methyl)benzene Cys staples, A13C/A17C and Q88C/A92C, C-terminal Lys)
Assay: PBM 8-mer E-score (E-score (rank enrichment, -0.5 to 0.5)); higher = stronger preferential binding
Procedure: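 Protein binding microarray (universal PBM chip covering all 10-mers in fixed probe flanks) with chemically synthesized human Max(13-93) bHLH-LZ analogs (not full-length Max) bearing noncanonical residues (hArg, Tha, Aib, Nle at 65) and aromatic Cys staples. Read-out per 8-mer (and its reverse complement): E-score (rank-based enrichment, -0.5 to 0.5) and Z-score of median probe intensity.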

Row | Sequence | PBM 8-mer E-score
1 | CCTTATAC | 0.175 ± 0.015
2 | TATATATA | 0.326 ± 0.048
3 | GCACGTGA | 0.241 ± 0.026
4 | GGTCTCTA | -0.0733 ± 0.014
5 | TGGGGTAA | 0.266 ± 0.033
6 | CCCGCCCC | 0.241 ± 0.1
7 | GATACAAA | 0.0261 ± 0.058
8 | GCGACATA | -0.0543 ± 0.01
9 | AGCATTGG | -0.0228 ± 0.0039
10 | TGAATGCA | 0.167 ± 0.015
11 | ACCCCTCA | 0.307 ± 0.0085
12 | AACAGAAA | 0.0674 ± 0.036
13 | AGCGCCCC | -0.0138 ± 0.11
14 | CCTGGTTA | -0.0217 ± 0.078
15 | AACAACAC | 0.2764 ± 0.0019
16 | TAACGTTA | 0.0083 ± 0.027
17 | AATCCCCA | 0.258 ± 0.01
18 | ATAACACG | 0.137 ± 0.063
19 | TATCAAGA | 0.188 ± 0.043
20 | CAATACCC | 0.216 ± 0.021
21 | ACAACCCT | -0.0652 ± 0.072
22 | ACCCACCT | 0.13 ± 0.029
23 | GACTCTTA | 0.151 ± 0.032
24 | GGCTTCGA | -0.0528 ± 0.016
25 | GATCGAGA | -0.0884 ± 0.04
26 | CCGCATAA | 0.184 ± 0.0044

Row | Sequence | PBM 8-mer E-score
27 | CCAACACC | -0.11 ± 0.046
28 | CAAATATA | 0.151 ± 0.0063
29 | GTGGGGCA | 0.0926 ± 0.0061
30 | CCTCTACA | 0.0181 ± 0.028
31 | TGGGTACA | -0.0341 ± 0.055
32 | AAAGGAGA | 0.102 ± 0.13
33 | CTTGGCGC | -0.0178 ± 0.027
34 | AACGTGAC | 0.128 ± 0.0036
35 | CCGGTGGA | -0.167 ± 0.015
36 | GCATATGC | 0.259 ± 0.011
37 | CCTACACG | -0.0783 ± 0.048
38 | GAATACAA | 0.164 ± 0.0018
39 | TCCGTCCA | -0.0552 ± 0.013
40 | ACCCTCCA | 0.0708 ± 0.031
41 | CTTAATGA | 0.0296 ± 0.046
42 | ACGGTCAG | -0.313 ± 0.0032
43 | TACGTGGA | 0.0786 ± 0.0068
44 | CGTTCTAC | 0.0207 ± 0.027
45 | GACCGACC | -0.162 ± 0.012
46 | AACGAGAA | 0.238 ± 0.04
47 | CCATATGG | 0.322 ± 0.0072
48 | ATGCTTCG | 0.00498 ± 0.0021
49 | AATATGTG | 0.139 ± 0.033
50 | CATGTACG | 0.311 ± 0.024
51 | CAGAGAGA | -0.0625 ± 0.011
52 | ACGACTAC | -0.086 ± 0.0098

Row | Sequence | PBM 8-mer E-score
53 | GCCAAATA | 0.136 ± 0.0084
54 | CTGTTTTA | 0.24 ± 0.013
55 | ATATCCTC | 0.262 ± 0.054
56 | ATTGTCGA | 0.0736 ± 0.034
57 | GGGAGACA | 0.115 ± 0.016
58 | AACAAAAT | 0.275 ± 0.042
59 | ACCGGCGT | -0.189 ± 0.05
60 | AGGGGCAC | -0.0355 ± 0.044
61 | ATGCATAC | 0.253 ± 0.0083
62 | ACCCCTCG | 0.0393 ± 0.084
63 | TAGCCCCA | 0.35 ± 0.014
64 | CTTCTCGC | 0.0717 ± 0.022
65 | ACATAATC | 0.142 ± 0.023
66 | ACGAAGAA | 0.2404 ± 0.0017
67 | ACTGCAGC | 0.0488 ± 0.072
68 | ACAGAAAG | 0.278 ± 0.04
69 | ATTTTATA | 0.206 ± 0.038
70 | AAGGGTGG | 0.0428 ± 0.051
71 | CTTGGGGA | 0.269 ± 0.046
72 | AGACTGCC | -0.138 ± 0.008
73 | ATAGCAAT | 0.234 ± 0.05
74 | CATACGAG | 0.039 ± 0.023
75 | ATAGGGTA | 0.123 ± 0.025
76 | CTAATCAC | 0.14 ± 0.0037
77 | ATAGGGCG | 0.138 ± 0.0092
78 | CCATACAA | 0.115 ± 0.024

Row | Sequence | PBM 8-mer E-score
79 | ATCGGATC | -0.225 ± 0.064
80 | AGGGAAAT | 0.264 ± 0.019
81 | GTATGATA | 0.258 ± 0.026
82 | GTACCTAA | 0.015 ± 0.015
83 | CAACGATA | 0.0514 ± 0.023
84 | AAGTGTCC | 0.0439 ± 0.046
85 | CATAACCA | 0.16 ± 0.018
86 | ACACGTAG | 0.0467 ± 0.016
87 | TACAACAA | 0.268 ± 0.0087
88 | CAGGGAGC | -0.238 ± 0.051
89 | ATCGGCTG | -0.182 ± 0.06
90 | ATCTACTC | -0.0796 ± 0.04
91 | AATGCCAT | 0.0622 ± 0.045
92 | AATTTATG | 0.238 ± 0.043
93 | AGCTTAGC | -0.123 ± 0.011
94 | GTGTTAAC | -0.018 ± 0.016
95 | GGCCCACA | -0.0654 ± 0.04
96 | TAAACTAA | 0.233 ± 0.028
97 | ATTCATTA | 0.114 ± 0.012
98 | ACGCATAA | 0.17 ± 0.01
99 | GTACCCAA | 0.153 ± 0.0022
100 | AACCTATA | 0.0842 ± 0.034
101 | TATATAAA | 0.177 ± 0.052
102 | CCCGTGTC | -0.222 ± 0.044
103 | ACAACAAA | 0.189 ± 0.045
104 | CTATAATA | 0.0375 ± 0.0029

Row | Sequence | PBM 8-mer E-score
105 | AGTAGGGA | 0.0636 ± 0.013
106 | GGGGATTA | 0.278 ± 0.013
107 | CCCCCTCA | 0.0422 ± 0.049
108 | CGGATTTA | -0.0345 ± 0.005
109 | GGTATTTA | 0.118 ± 0.052
110 | CGGGTTAA | -0.0694 ± 0.12
111 | TATCTTGA | 0.163 ± 0.012
112 | ACCCCACC | 0.22 ± 0.074
113 | CTCGTGCA | 0.0182 ± 0.011
114 | TATCATAA | 0.181 ± 0.012
115 | CTATCCTC | -0.015 ± 0.015
116 | TAGCTACA | 0.0611 ± 0.017
117 | ACGTAGAA | -0.00421 ± 0.0043
118 | ATTGGCTG | -0.0784 ± 0.03
119 | AAATGTGG | 0.114 ± 0.11
120 | ATTGATGG | 0.254 ± 0.0094
121 | GTGCATCA | 0.0577 ± 0.073
122 | CCCGTGCG | -0.206 ± 0.01
123 | CATCATAA | 0.142 ± 0.0093
124 | TACTTCAA | 0.265 ± 0.047
125 | ACGGGGTG | 0.118 ± 0.023
126 | ACACGTGT | 0.396 ± 0.015
127 | ACAATAAA | 0.157 ± 0.082
128 | CGCTCGAG | 0.136 ± 0.036
129 | CGTGCACG | 0.357 ± 0.019
130 | CAATGGGA | 0.0389 ± 0.029

Row | Sequence | PBM 8-mer E-score
131 | AGGACAGG | -0.1548 ± 0.00025
132 | TAGCTTCA | 0.122 ± 0.05
133 | GTGGAGCA | -0.0959 ± 0.032
134 | GTAAAGTA | 0.262 ± 0.032
135 | CTTTACGA | -0.11 ± 0.061
136 | ACTATAGT | 0.299 ± 0.039
137 | GATTATTA | 0.1 ± 0.071
138 | AAAAGCCA | 0.0803 ± 0.036
139 | ACGGAGAA | 0.18 ± 0.029
140 | ACGCGCGT | 0.3355 ± 0.0029
141 | CAAATTGG | 0.0841 ± 0.087
142 | ACTACATG | 0.123 ± 0.031
143 | CTATACCA | 0.214 ± 0.036
144 | CCATCATA | 0.155 ± 0.017
145 | CATCGCGA | 0.056 ± 0.036
146 | CACGTCCC | -0.161 ± 0.028
147 | ACCATTAA | 0.298 ± 0.038
148 | GTATTACA | 0.253 ± 0.024
149 | ACCGGGTA | -0.1338 ± 0.00064
150 | GGCTATTA | 0.116 ± 0.04
151 | CAACCTTG | -0.0156 ± 0.0055
152 | GCTCTGCA | -0.0815 ± 0.037
153 | AAACGACG | 0.0001 ± 0.01
154 | AAGACCTA | 0.0674 ± 0.017
155 | AGGCGAGG | 0.0445 ± 0.00056
156 | GCAATTCC | -0.0345 ± 0.025

Row | Sequence | PBM 8-mer E-score
157 | AATTTCGT | 0.0796 ± 0.033
158 | AACGTGGA | 0.0893 ± 0.031
159 | CCACCCCC | -0.0738 ± 0.041
160 | TTACAAAA | 0.181 ± 0.03
161 | ACCACGTA | -0.0697 ± 0.045
162 | GGGCATCA | 0.0183 ± 0.046
163 | AAGGGAGG | 0.0917 ± 0.039
164 | ATGCTGAA | 0.0724 ± 0.024
165 | AGTGACTG | -0.0977 ± 0.053
166 | GCATCTGA | -0.135 ± 0.0046
167 | CAATAGAC | 0.109 ± 0.022
168 | CTATTTCC | 0.259 ± 0.0072
169 | ATCACCGA | -0.0646 ± 0.084
170 | ATAACATA | 0.2304 ± 0.0015
171 | AATTAGTC | 0.0882 ± 0.024
172 | GTCATTAA | 0.269 ± 0.035
173 | AACCATAA | 0.13 ± 0.018
174 | CCCCGTAG | -0.0497 ± 0.00093
175 | CTGACTTA | 0.107 ± 0.048
176 | ATTCTTTG | 0.0288 ± 0.029
